Laboratory results taken from the supplement of paper PMC6555819.

test system: VDR:RXRa (NR concentration 270 nM, RXRa partner concentration 90 nM); assay: PBM binding z-score (relative to random genomic background probes); higher = stronger binding; sequences stand for … in GC…GCGATTGACAGCGTAGAATGAAGG
Experimental: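 Protein-binding microarray (Agilent 4x180K custom design, double-stranded 60-nt probes: 5' GC cap, 34-nt variable region, 24-nt constant primer region; full probe sequence given). Purified or IVT nuclear receptor:RXRα heterodimers (3:1 NR:RXRα, mostly 270:90 nM) or homodimers were incubated for 1 h in PBS with 2% milk and no ligand, then detected with Alexa488 antibodies. Fluorescence from o1-orientation probes (~5 replicates averaged) was converted to z-scores against 500 random hg19 background probes. Variable regions are seed direct-repeat (DR0–DR5) sites, all their single-nucleotide variants and half-site ablations.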

Sequence	PBM binding z-score
ATATGTAGATTAGGGTCATTCAGAAAGTAGGGAA	4.06
CGAACTAGGTCACCAGGACAGTGACGAGGTTGGA	2.13
CTATGTAGGTAAAGGGGGTCATTCAGTTTGAAAG	6.95
CTATGTATGTTAAGGGGGTCATTCAGTTTGAAAG	6.64
ATCGGAAGGTCGAGGTGAGTATAGAGAAAGGGAA	1.31
TCGAGTAGGTTACGGGGCCATTCAGGGATGAAGA	1.26
CTATGTAGGTTAAGGGGGTCAATCAGTTTGAAAG	7.09
ATATGTAGGTTACGGTCATTCAGAAAGTAGGGAA	1.54
CAATGTAGGTTAAGGGGGTCATTCAGTTTGAAAG	7.74
CGTCCAAGGTAAGAGAGGTCAGTGAATGCCGAGT	4
GCTGCTAGGTCAACTGATGGTCAGCTAAAGCTCG	1.47
AGCTCTAGGTAAAAGTTCAGTGAATCCCGAGGAT	0.974
CCTACTGGGCCAATAAGGTCATTGATGCCGATAA	5.29
CTATGTAGATTAAGGGGGTCATTCAGTTTGAAAG	6.53
ATCGAAAGGTCGAAGGTGACTATACCCACCCGAA	2.9
CTATGTAGGTTATGGGGGTCATTCAGTTTGAAAG	7.53
ATATGTAGGTTAGGGTCATTCTGAAAGTAGGGAA	4.44
AGTCAAAGTTCAGGACGAGATAACGTAAAGCACG	2.19
CGAACTAGGTCAAAAGACAGTGAAAGGCGACGTA	0.721
CCTGCTAGTTCAATGGTCAGCTAAAGCAGCTCGC	0.426

Sequence	PBM binding z-score
CGGACTAGGTCAAAGGACAGTGAAAGGCGACGTA	1.16
CCGAGTAGCTTACGAGGGGGCATTCAGTGCGAAT	3.41
CTAACTAGGTCACGAAAGGTCAAAGTCGAATGAC	6.76
ATATGTAGGTTAGGGTCAATCAGAAAGTAGGGAA	3.8
ACTAGTAGGCCAAGGGTCACTCAAGATTAGTCCG	2.93
CAAACTAGGTCACGAAAGGTCAAAGTGGAATGAC	6.71
CTACGTAGGTTAAGGGGGTCATTCAGTTTGAAAG	7.58
CGTCTAAGGTCAAGGTCAGTGAAAGAGACTCGAA	5
CGTCCAAGGTCAATGCTAGCTCAGTGAAAGCATT	3.63
TCGAGTAGCTTACGGGGGCATTCAGGGATGAAGA	2.45
CAAACTAGGTCACGAGGTCAAAGTCCGCTTCCCG	6.42
ACTAGCAGGCCAAGGGTGACTCAAGATTAGTCCG	-0.401
CGAACTAGGTCAAAGGACCGTGAAAGGCGACGTA	1.03
TCTAGTTGGTTACGGAGGTCACACACGACGGGTA	4.27
AGACAAAGTTCAGGACGAGGTAACGTAAAGCACG	2.91
AGTCAAAGTTCACGACGAGGTAACGTAAAGCACG	5.05
CCTAGTGGGTCAGGAGGTCACACACCGGATATGA	4.65
CCGAGTAGGTTACGAGAGGGCATTCAGTGCGAAT	4.33
CGTCGAAGGTCAATGCTAGGTCAGTGAAAGCATT	4.47
CGGAGTAGGTTACGAGGGGGCATTCAGTGCGAAT	5.44
